Measured values as given in PubChem BioAssay (NCI).
Compounds without any hit were thinned out: in the full panel of roughly 79,000, 15% have a hit. A number with no mark means an inactive call. Calls of active or inactive are those of the source. Rule as the data show it: active = growth inhibition above about 70%; inactive = the rest.

What was measured:
[1] = NCI Yeast Anticancer Drug Screen. Data for the rad50 strain (AID 155);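 also: 0% = growth of vehicle-only cultures of the same strain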; settings: S. cerevisiae rad50 strain growth inhibition, hits give high values
In short: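 DNA repair mutant yeast, compound exposure, growth read-out; inhibition is taken relative to vehicle.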

[2] = NCI Yeast Anticancer Drug Screen. Data for the mec2-1 strain (AID 157); settings: S. cerevisiae mec2-1 strain, hits give high values
In short: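 Cells of the genetically defined mec2-1 yeast strain are incubated with test compound. Inhibition of growth is calculated against vehicle-treated controls.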

[3] = NCI Yeast Anticancer Drug Screen. Data for the sgs1 mgt1 strain (AID 161);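 also: 0% = growth of cultures given vehicle only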; settings: S. cerevisiae sgs1 mgt1 strain, hits give high values
In short: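 Read-out: growth inhibition vs vehicle controls. Cells: mutant yeast strain deficient in DNA damage repair.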

[4] = NCI Yeast Anticancer Drug Screen. Data for the cln2 rad14 strain (AID 165);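 also: 0% = growth equal to vehicle treated cultures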; settings: S. cerevisiae cln2 rad14 strain, hits give high values
In short: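 The screen exposed genetically defined yeast (cln2 rad14) to test compounds and scored growth inhibition relative to vehicle-treated controls.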

[5] = NCI Yeast Anticancer Drug Screen. Data for the bub3 strain (AID 167); settings: S. cerevisiae bub3 mutant strain, hits give high values
In short: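 In this screen, a yeast mutant lacking normal mitotic checkpoint function is challenged with compound. Relative growth versus vehicle gives the inhibition value.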

[6] = NCI Yeast Anticancer Drug Screen. Data for the mlh1 rad18 strain (AID 175); settings: S. cerevisiae mlh1 rad18 strain growth inhibition, hits give high values
In short: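 Compound-treated yeast growth, normalised to vehicle controls. Strain bears defined DNA repair mutations.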

[7] = at 5.0 µM (retest, dose inferred, filed as 0.5)
[8] = at 50.0 µM (retest, dose inferred, filed as 5.0)

| SMILES | growth inhibition [1, 7] | growth inhibition [1, 8] | growth inhibition ([1]; at 50.0 µM) | growth inhibition [2, 7] | growth inhibition [2, 8] | growth inhibition ([2]; at 50.0 µM) | growth inhibition [3, 7] | growth inhibition [3, 8] | growth inhibition ([3]; at 50.0 µM) | growth inhibition [4, 7] | growth inhibition [4, 8] | growth inhibition ([4]; at 50.0 µM) | growth inhibition [5, 7] | growth inhibition [5, 8] | growth inhibition ([5]; at 50.0 µM) | growth inhibition [6, 7] | growth inhibition [6, 8] | growth inhibition ([6]; at 50.0 µM) |
| --- | --- | --- | --- | --- | --- | --- | --- | --- | --- | --- | --- | --- | --- | --- | --- | --- | --- | --- |
| COC(=O)c1ccccc1NC(=S)NN(C)C | 13% | 20% | -0.25% | 7% | 17% | -14.3% | -5% | 16% | -8.9% | 9% | 11% | 18.2% | -20% | 36% | 3.85% | 16% | 28% | -2% |
| O=c1c2ccccc2sc2c(CO)ccc(NCCN3CCCCC3)c12 | -5% | 45% | 71.2% (active) | 6% | -21% | 23.6% | -9% | 35% | 34.5% | -21% | 13% | 24.5% | 12% | 13% | 25.4% | 2% | 40% | 40.1% |
| CSc1nc(=Nc2ccccc2)sn1-c1ccccc1 | 10% | 98% (active) | 98.8% (active) | 26% | 98% (active) | 99.5% (active) | 27% | 98% (active) | 99.2% (active) | 27% | 97% (active) | 99.4% (active) | 41% | 98% (active) | 99.3% (active) | 15% | 98% (active) | 99% (active) |
| CN(C)c1ccc(/C=C(/C#N)c2ccc(Cl)cc2)cc1 | -16% | -18% | 3.45% | 0% | 8% | 13.2% | 3% | 15% | -10.3% | 27% | -6% | 64.4% | 6% | -25% | 7% | -17% | -18% | 5.5% |
| COc1cccc2c1C(=O)c1c(O)c3c(c(O)c1C2=O)C[C@@](O)(C(=O)CO)C[C@@H]3OC1CC(N(C)C)C(O)C(C)O1 (some centres not stated) | 94% (active) | 95% (active) | 90.1% (active) | 96% (active) | 97% (active) | 91.8% (active) | 97% (active) | 97% (active) | 91.2% (active) | 96% (active) | 95% (active) | 88.8% (active) | 95% (active) | 97% (active) | 89.3% (active) | 94% (active) | 94% (active) | 90.7% (active) |
| CC(=O)Oc1cccc2c1C(=O)C(Br)(Br)CCC2 | 91% (active) | 99% (active) | 92.1% (active) | 100% (active) | 99% (active) | 87% (active) | 92% (active) | 99% (active) | 88.5% (active) | 52% | 99% (active) | 89.4% (active) | 99% (active) | 99% (active) | 90% (active) | 99% (active) | 99% (active) | 93.2% (active) |
| CCCCCCCCCCCCCCOS(=O)(=O)O | 26% | 99% (active) | 99.5% (active) | -27% | 73% (active) | 99.7% (active) | -1% | 100% (active) | 99.6% (active) | 8% | 61% | 99.6% (active) | -9% | 35% | 99.7% (active) | 12% | 98% (active) | 99.5% (active) |
| O=C1C(=O)c2ccccc2C(O)=C1C(c1ccccc1)c1ccccc1 | 42% | 82% (active) | 53.5% | 39% | 85% (active) | 66% | 57% | 91% (active) | 82.5% (active) | 27% | 83% (active) | 58.2% | 18% | 83% (active) | 60.6% | 54% | 90% (active) | 62% |
| O=C(Nc1ccc([N+](=O)[O-])cc1[N+](=O)[O-])C(=O)C(C(=O)c1ccc(Cl)c(Cl)c1)C1OC(=O)c2ccccc21 (configuration not stated) | 27% | 27% | 67% | 25% | 25% | 40.9% | 22% | 22% | 61.8% | 30% | 30% | 72.3% (active) | 31% | 31% | 53.5% | 16% | 16% | 39.6% |
| O=Cc1ccc2ccc3ccccc3c2c1 | -8% | 85% (active) | 85.9% (active) | 8% | 66% | 41.4% | 6% | 56% | 79.1% (active) | -19% | 94% (active) | 21.2% | -27% | 95% (active) | 70.8% (active) | -7% | 93% (active) | 84.9% (active) |
| O=c1oc2ccccc2c(O)c1C1=N/C(=N/N=C/c2ccc(Cl)cc2)SC1 | -6% | 97% (active) | 64.2% | -3% | 98% (active) | 30.7% | -3% | 97% (active) | 4.05% | 0% | 95% (active) | 50.2% | -1% | 97% (active) | 98.5% (active) | 1% | 97% (active) | 47.2% |
| CCOC(=O)c1[nH]cnc1/N=N/c1nc(O)c(C#N)[nH]1 | 8% | 98% (active) | -5.65% | 3% | 99% (active) | 9.8% | -13% | 99% (active) | 6% | 6% | 99% (active) | 0.85% | -4% | 99% (active) | 1.55% | -6% | 99% (active) | -1.95% |
| CC(C)NCC=C=Nc1ccccc1 | -11% | -32% | 45.8% | -30% | -25% | 9.45% | -8% | -21% | 43.4% | -2% | -28% | 40.5% | -26% | -82% | -5.5% | -9% | -29% | 24.2% |
| COc1cccc2c1C(=O)c1c(O)c3c(c(O)c1C2=O)C[C@@](O)(/C(C)=N\NC=O)C[C@@H]3OC1CC(N)C(O)C(C)O1 (some centres not stated) | -3% | 86% (active) | 75% (active) | -1% | 45% | 49.5% | -4% | 38% | 72.7% (active) | 8% | 51% | 39.9% | 17% | 84% (active) | 76.5% (active) | 4% | 90% (active) | 76% (active) |
| COc1cc(C(c2cc3c(cc2OC(C)=O)OCO3)C(C)C(C)=O)cc(OC)c1OC (configuration not stated) | 3% | 84% (active) | -8.35% | 4% | 66% | 13.8% | 5% | 95% (active) | 0.1% | 7% | 49% | 51.2% | 1% | 40% | -1.75% | 1% | 38% | 29.1% |
| CC(=O)Oc1ccc2c(c1)CCC1C2CCC2(C)C1CCC21CO1 (configuration not stated) | -4% | 60% | 89.7% (active) | -6% | 18% | 28.6% | -3% | 54% | 73.4% (active) | 1% | 11% | 52.2% | 3% | 44% | 83% (active) | -6% | 29% | 66.7% |
| COC(=O)c1c[nH]c2ccc(Br)cc12 | -3% | 23% | 30.9% | 8% | 43% | 28.8% | -1% | 19% | 31.8% | -9% | -20% | 44% | 7% | 22% | 68.5% | 23% | 40% | 40.5% |
| O=C1c2ccccc2C(=O)c2c1ccc(O)c2O | 79% (active) | 96% (active) | 83.3% (active) | 75% (active) | 94% (active) | 75.8% (active) | 91% (active) | 94% (active) | 81.5% (active) | 23% | 63% | 65.7% | 80% (active) | 93% (active) | 77.9% (active) | 90% (active) | 96% (active) | 79% (active) |
| O=C1CCCCC1=C(I)I | 18% | 18% | 56.2% | 18% | 18% | 66.5% | 13% | 13% | 68.8% | -4% | -4% | 39.8% | 2% | 2% | 74.4% (active) | 12% | 12% | 72.2% (active) |
